{
  "source": "PubChem BioAssay (EPA / NIEHS)",
  "key": {"[1]": {"target": "mouse Cholecystokinin, CCK1 Receptor (CCKA), Cckar (gene 12425) (UniProt O08786)", "sequence (O08786 whole entry, looked up)": "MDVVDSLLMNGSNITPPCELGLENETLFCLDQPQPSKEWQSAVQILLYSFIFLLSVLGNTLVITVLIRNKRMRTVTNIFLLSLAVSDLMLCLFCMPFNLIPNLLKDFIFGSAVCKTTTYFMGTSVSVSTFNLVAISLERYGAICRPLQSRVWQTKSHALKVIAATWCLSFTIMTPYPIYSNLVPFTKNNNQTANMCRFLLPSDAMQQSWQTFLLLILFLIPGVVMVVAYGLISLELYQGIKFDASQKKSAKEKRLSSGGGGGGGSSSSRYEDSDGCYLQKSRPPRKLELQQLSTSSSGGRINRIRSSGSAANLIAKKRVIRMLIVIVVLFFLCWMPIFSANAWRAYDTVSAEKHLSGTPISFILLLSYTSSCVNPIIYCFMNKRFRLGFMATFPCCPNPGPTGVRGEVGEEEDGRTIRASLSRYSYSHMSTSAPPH", "experiment": "NVS_GPCR_mCCKAPeripheral: NovaScreen (NVS) G Protein-Coupled Receptor Assay for mouse Cholecystokinin, CCK1 Receptor (CCKA) (AID 2283285)", "procedure,_shortened": "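Chemicals were first screened in duplicate at 25 uM, with those meeting threshold (e.g., 30% inhibition) retested in singleton concentration series to 50 uM maximum. Binding of radioligand to mouse pancreatic membranes was read after 2 h by filtration and scintillation counting.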"}, "[2]": {"target": "human Opioid Receptor Mu (Opiate Mu), OPRM1 (gene 4988) (UniProt P35372)", "sequence (P35372 whole entry, looked up)": "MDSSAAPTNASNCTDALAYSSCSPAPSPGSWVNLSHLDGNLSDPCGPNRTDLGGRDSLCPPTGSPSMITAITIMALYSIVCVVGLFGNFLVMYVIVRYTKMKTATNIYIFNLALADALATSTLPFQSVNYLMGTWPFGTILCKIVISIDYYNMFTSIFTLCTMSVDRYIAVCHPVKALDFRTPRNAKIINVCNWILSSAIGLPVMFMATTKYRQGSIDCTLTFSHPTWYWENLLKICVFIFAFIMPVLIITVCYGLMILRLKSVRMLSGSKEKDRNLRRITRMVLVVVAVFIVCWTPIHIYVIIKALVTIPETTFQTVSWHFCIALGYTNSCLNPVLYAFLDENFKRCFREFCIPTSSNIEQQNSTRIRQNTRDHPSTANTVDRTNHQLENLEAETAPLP", "experiment": "NVS_GPCR_hOpiate_mu: NovaScreen (NVS) G Protein-Coupled Receptor Assay for human Opioid Receptor Mu (Opiate Mu) (AID 2283290);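 also: hits lower bound tracer signal versus DMSO meaning displacement of the ligand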", "procedure,_shortened": "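Radioligand displacement binding on membranes from CHO cells expressing the receptor, 2.5 h after dosing, filter-based scintillation counting; loss of signal vs DMSO baseline. Screened in duplicate at 25 uM, actives then run in concentration series.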"}, "[3]": {"target": "human Thromboxane A2 Receptor (TXA2), TBXA2R (gene 6915) (UniProt P21731)", "sequence (P21731 whole entry, looked up)": "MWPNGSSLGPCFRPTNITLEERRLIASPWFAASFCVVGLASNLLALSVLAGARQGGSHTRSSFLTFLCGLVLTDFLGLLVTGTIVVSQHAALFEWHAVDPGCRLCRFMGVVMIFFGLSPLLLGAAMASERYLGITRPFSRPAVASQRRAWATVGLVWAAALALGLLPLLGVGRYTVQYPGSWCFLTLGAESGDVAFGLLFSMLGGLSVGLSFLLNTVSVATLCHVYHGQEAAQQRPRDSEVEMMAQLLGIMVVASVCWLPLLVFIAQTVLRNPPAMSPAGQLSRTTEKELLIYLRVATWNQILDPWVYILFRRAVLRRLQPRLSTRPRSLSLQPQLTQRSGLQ", "experiment": "NVS_GPCR_hTXA2: NovaScreen (NVS) G Protein-Coupled Receptor Assay for human Thromboxane A2 Receptor (TXA2) (AID 2283282);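 also: actives reduce bound radioligand signal relative to DMSO baseline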", "procedure,_shortened": "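Cell-free radioligand binding with human platelet-derived receptor; 1 h after dosing, filter-based scintillation counting, loss of signal vs DMSO. Primary screen in duplicate at 25 uM.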"}, "[4]": {"target": "human Purinergic Receptor P2Y, P2RY1 (gene 5028) (UniProt P47900)", "sequence (P47900 whole entry, looked up)": "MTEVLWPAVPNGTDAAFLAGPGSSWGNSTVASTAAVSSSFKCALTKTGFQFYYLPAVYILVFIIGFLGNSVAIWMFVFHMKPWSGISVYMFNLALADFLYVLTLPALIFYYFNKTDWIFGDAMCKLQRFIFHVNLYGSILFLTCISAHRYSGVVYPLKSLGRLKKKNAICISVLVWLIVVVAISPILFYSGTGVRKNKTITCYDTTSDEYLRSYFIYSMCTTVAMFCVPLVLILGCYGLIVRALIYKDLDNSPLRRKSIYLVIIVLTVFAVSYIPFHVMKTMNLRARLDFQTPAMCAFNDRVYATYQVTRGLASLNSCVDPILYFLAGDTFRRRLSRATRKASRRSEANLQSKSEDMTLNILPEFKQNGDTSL", "experiment": "NVS_GPCR_hPY2: NovaScreen (NVS) G Protein-Coupled Receptor Assay for human Purinergic Receptor P2Y (AID 2283281)", "procedure,_shortened": "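Filtration scintillation readout of radioligand displacement on U937 extract, measured 1 h post-dosing. Single 25 uM duplicate screen, then singleton concentration series to 50 uM for chemicals passing threshold; DMSO as baseline.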"}, "[5]": {"target": "human Neurotensin Receptor (NTS), NTSR1 (gene 4923) (UniProt P30989)", "sequence (P30989 whole entry, looked up)": "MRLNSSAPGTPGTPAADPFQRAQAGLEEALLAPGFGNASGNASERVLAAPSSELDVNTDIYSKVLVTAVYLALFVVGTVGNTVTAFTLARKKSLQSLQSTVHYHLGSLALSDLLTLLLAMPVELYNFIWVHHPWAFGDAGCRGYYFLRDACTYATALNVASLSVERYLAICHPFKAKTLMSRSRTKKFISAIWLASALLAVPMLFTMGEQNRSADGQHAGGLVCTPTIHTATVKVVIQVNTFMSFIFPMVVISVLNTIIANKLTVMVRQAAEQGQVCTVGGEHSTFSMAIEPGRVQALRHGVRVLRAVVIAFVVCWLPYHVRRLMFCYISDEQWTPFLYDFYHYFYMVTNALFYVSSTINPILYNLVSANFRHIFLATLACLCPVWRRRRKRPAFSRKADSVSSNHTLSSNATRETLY", "experiment": "NVS_GPCR_hNTS: NovaScreen (NVS) G Protein-Coupled Receptor Assay for human Neurotensin Receptor (NTS) (AID 2283279)", "procedure,_shortened": "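Compounds competed with a radiolabelled ligand for binding to CHO-derived human neurotensin receptor; bound signal counted after filtration, 1 h. Screened first at a single concentration of 25 uM in duplicate, then concentration series to 50 uM maximum for actives.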"}, "[6]": {"target": "rat Serotonin, 5-Hydroxytryptamine Receptor 1 (5HT1), Non-Selective Binding, Htr1a (gene 24473) (UniProt P19327)", "sequence (P19327 whole entry, looked up)": "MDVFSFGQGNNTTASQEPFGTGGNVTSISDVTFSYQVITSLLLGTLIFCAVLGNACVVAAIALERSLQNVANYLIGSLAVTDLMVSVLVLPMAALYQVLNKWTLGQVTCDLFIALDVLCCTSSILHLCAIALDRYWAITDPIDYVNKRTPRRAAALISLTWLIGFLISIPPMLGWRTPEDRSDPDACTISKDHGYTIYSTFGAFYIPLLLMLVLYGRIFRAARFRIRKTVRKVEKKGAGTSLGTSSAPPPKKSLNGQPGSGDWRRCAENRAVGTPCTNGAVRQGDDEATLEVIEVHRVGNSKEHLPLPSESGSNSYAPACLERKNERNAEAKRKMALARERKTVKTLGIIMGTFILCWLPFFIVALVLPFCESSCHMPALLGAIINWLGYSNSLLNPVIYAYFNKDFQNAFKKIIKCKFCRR", "experiment": "NVS_GPCR_r5HT1_NonSelective: NovaScreen (NVS) G Protein-Coupled Receptor Assay for rat Serotonin, 5-Hydroxytryptamine Receptor 1 (5HT1), Non-Selective Binding (AID 2283286)", "procedure,_shortened": "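Binding of a radioligand to rat cortex membranes is read by filtration and scintillation counting after 1 h. Compounds were screened at 25 uM in duplicate. Actives were then titrated to a top of 50 uM. DMSO is the baseline.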"}, "[7]": {"test_system": "rabbit Platelet Activating Factor Receptor (PAF), gene 100354046", "experiment": "NVS_GPCR_rabPAF: NovaScreen (NVS) G Protein-Coupled Receptor Assay for rabbit Platelet Activating Factor Receptor (PAF) (AID 2283287)", "procedure,_shortened": "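Rabbit platelet membrane preparation; radioligand displacement read by filter-based scintillation counting 1 h after dosing, loss of signal versus DMSO. Primary screen in duplicate at 25 uM, actives followed up in concentration series.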"}, "[8]": {"target": "human Vasopressin 1A Receptor (V1A), AVPR1A (gene 552) (UniProt P37288)", "sequence (P37288 whole entry, looked up)": "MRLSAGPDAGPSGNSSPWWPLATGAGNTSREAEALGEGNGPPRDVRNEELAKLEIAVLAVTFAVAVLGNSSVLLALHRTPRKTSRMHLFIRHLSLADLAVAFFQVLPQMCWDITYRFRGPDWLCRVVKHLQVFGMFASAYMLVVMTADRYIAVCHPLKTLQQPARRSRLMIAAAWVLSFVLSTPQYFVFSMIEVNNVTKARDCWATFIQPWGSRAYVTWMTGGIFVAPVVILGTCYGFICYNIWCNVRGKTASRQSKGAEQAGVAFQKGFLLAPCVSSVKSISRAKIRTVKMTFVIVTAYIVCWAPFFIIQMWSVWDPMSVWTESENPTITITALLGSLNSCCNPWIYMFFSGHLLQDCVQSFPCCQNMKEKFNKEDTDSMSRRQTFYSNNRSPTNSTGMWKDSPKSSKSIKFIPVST", "experiment": "NVS_GPCR_hV1A: NovaScreen (NVS) G Protein-Coupled Receptor Assay for human Vasopressin 1A Receptor (V1A) (AID 2283284)", "procedure,_shortened": "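Single-concentration duplicate screen at 25 uM, with concentration-response follow-up (top 50 uM) for actives. The assay measured displacement of a radioligand from human platelet-derived receptor after 1.5 h, detected by filtration and scintillation counting.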"}, "[9]": {"target": "rat Adrenergic, Alpha 1, Non-selective Receptor (Adra1), Adra1a (gene 29412) (UniProt P43140)", "sequence (P43140 whole entry, looked up)": "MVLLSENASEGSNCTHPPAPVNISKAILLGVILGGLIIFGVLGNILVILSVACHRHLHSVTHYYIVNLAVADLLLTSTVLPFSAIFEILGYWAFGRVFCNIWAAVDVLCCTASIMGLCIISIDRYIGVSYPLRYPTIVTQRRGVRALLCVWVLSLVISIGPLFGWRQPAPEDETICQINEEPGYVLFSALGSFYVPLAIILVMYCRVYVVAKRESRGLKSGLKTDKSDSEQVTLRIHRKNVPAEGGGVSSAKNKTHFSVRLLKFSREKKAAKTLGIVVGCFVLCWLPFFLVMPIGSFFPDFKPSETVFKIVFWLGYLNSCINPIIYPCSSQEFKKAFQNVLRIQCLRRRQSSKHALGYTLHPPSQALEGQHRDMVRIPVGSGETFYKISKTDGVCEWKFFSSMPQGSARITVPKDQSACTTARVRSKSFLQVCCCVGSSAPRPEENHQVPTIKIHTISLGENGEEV", "experiment": "NVS_GPCR_rAdra1_NonSelective: NovaScreen (NVS) G Protein-Coupled Receptor Assay for rat Adrenergic, Alpha 1, Non-selective Receptor (Adra1) (AID 2283289)", "procedure,_shortened": "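Chemicals first screened in duplicate at 25 uM, then actives tested in concentration series up to 50 uM. Binding measured as displacement of radioligand from rat forebrain membrane receptors, 1 h, filtration with scintillation readout; DMSO baseline.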"}, "[10]": {"target": "human Opioid Receptor Delta 1 (Opiate D1), OPRD1 (gene 4985) (UniProt P41143)", "sequence (P41143 whole entry, looked up)": "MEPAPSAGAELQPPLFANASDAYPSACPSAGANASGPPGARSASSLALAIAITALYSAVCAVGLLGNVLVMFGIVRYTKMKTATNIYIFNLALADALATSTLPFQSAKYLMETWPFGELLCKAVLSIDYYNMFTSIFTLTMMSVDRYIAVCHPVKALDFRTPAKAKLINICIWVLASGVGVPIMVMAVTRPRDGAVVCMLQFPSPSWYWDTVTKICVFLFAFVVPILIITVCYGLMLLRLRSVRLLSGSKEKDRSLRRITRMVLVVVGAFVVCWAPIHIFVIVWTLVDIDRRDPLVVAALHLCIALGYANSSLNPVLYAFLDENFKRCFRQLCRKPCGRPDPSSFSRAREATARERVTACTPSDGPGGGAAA", "experiment": "NVS_GPCR_hOpiate_D1: NovaScreen (NVS) G Protein-Coupled Receptor Assay for human Opioid Receptor Delta 1 (Opiate D1) (AID 2283280)", "procedure,_shortened": "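Membrane preparations from CHO cells bearing the human receptor were incubated 1 h with test chemical, and bound radioligand was counted after filtration. Actives from 25 uM duplicate screening were retested in concentration-response.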"}},
  "note": "Inconclusive results are not listed. Active and inactive are the calls of the source. The calls were made as follows: active = hit-call score of the fitted dose curve at least 0.9, where 1 is the maximum; inconclusive = response in the unintended direction; inactive = score below 0.9.",
  "data": [
    {"smiles": "CCCSP(=O)(OCC)Oc1ccc(Br)cc1Cl", "note": "(stereo not drawn)", "values": [
      {"measurement": "outcome", "setting": "[1]", "value": "inactive"},
      {"measurement": "AC50", "setting": "[2]", "value": "4.96 µM (active)"}
    ]},
    {"smiles": "COc1cc(OC)nc(Sc2cccc(Cl)c2C(=O)O)n1", "values": [
      {"measurement": "AC50", "setting": "[3]", "value": "4.45 µM (active)"}
    ]},
    {"smiles": "CN(C)[C@@H]1C(=O)C(C(N)=O)=C(O)[C@@]2(O)C(=O)C3=C(O)c4c(O)cccc4[C@@](C)(O)[C@H]3[C@H](O)[C@@H]12", "values": [
      {"measurement": "outcome", "setting": "[4]", "value": "inactive"},
      {"measurement": "outcome", "setting": "[3]", "value": "inactive"}
    ]},
    {"smiles": "CCOP(=S)(OCC)Oc1cc(C)nc(C(C)C)n1", "values": [
      {"measurement": "outcome", "setting": "[5]", "value": "inactive"},
      {"measurement": "outcome", "setting": "[6]", "value": "inactive"}
    ]},
    {"smiles": "COP(=O)(OC)OC(Br)C(Cl)(Cl)Br", "note": "(stereo not drawn)", "values": [
      {"measurement": "outcome", "setting": "[7]", "value": "inactive"},
      {"measurement": "AC50", "setting": "[2]", "value": "8.83 µM (active)"}
    ]},
    {"smiles": "CNC(=O)ON=C(C)SC", "values": [
      {"measurement": "outcome", "setting": "[7]", "value": "inactive"}
    ]},
    {"smiles": "CC1=NNC(=O)N(/N=C/c2cccnc2)C1", "values": [
      {"measurement": "outcome", "setting": "[5]", "value": "inactive"}
    ]},
    {"smiles": "CCCCSP(=O)(SCCCC)SCCCC", "values": [
      {"measurement": "outcome", "setting": "[5]", "value": "inactive"}
    ]},
    {"smiles": "COc1cccc(C(=O)NN(C(=O)c2cc(C)cc(C)c2)C(C)(C)C)c1C", "values": [
      {"measurement": "outcome", "setting": "[8]", "value": "inactive"}
    ]},
    {"smiles": "CCOP(=O)(OCC)Oc1cc(C)nc(C(C)C)n1", "values": [
      {"measurement": "outcome", "setting": "[6]", "value": "inactive"}
    ]},
    {"smiles": "Nc1nc(N)nc(NC2CC2)n1", "values": [
      {"measurement": "outcome", "setting": "[9]", "value": "inactive"}
    ]},
    {"smiles": "CCc1cccc(C)c1N(C(=O)CCl)C(C)COC", "note": "(stereo not drawn)", "values": [
      {"measurement": "AC50", "setting": "[2]", "value": "5.26 µM (active)"}
    ]},
    {"smiles": "O=C(O)c1cc(Oc2ccc(C(F)(F)F)cc2Cl)ccc1[N+](=O)[O-]", "values": [
      {"measurement": "outcome", "setting": "[10]", "value": "inactive"}
    ]},
    {"smiles": "CCC(=NOC/C=C/Cl)C1=C(O)CC(C2CCOCC2)CC1=O", "note": "(stereo not drawn)", "values": [
      {"measurement": "outcome", "setting": "[8]", "value": "inactive"}
    ]},
    {"smiles": "CC(C)=CC1C(C(=O)OCN2C(=O)C3=C(CCCC3)C2=O)C1(C)C", "note": "(stereo not drawn)", "values": [
      {"measurement": "AC50", "setting": "[7]", "value": "7.72 µM (active)"},
      {"measurement": "outcome", "setting": "[9]", "value": "inactive"}
    ]},
    {"smiles": "CN(C)C(=O)Nc1cccc(C(F)(F)F)c1", "values": [
      {"measurement": "outcome", "setting": "[6]", "value": "inactive"}
    ]},
    {"smiles": "CCCOCC(=Nc1ccc(Cl)cc1C(F)(F)F)n1ccnc1", "values": [
      {"measurement": "AC50", "setting": "[2]", "value": "7.33 µM (active)"}
    ]},
    {"smiles": "CC[C@H](C)[C@H]1O[C@]2(C=C[C@@H]1C)C[C@@H]1C[C@@H](C/C=C(\\C)[C@@H](O[C@H]3C[C@H](OC)[C@@H](O[C@H]4C[C@H](OC)[C@@H](NC)[C@H](C)O4)[C@H](C)O3)[C@@H](C)/C=C/C=C3\\CO[C@@H]4[C@H](O)C(C)=C[C@@H](C(=O)O1)[C@]34O)O2", "values": [
      {"measurement": "AC50", "setting": "[5]", "value": "0.00229 µM (active)"},
      {"measurement": "AC50", "setting": "[10]", "value": "15.5 µM (active)"},
      {"measurement": "AC50", "setting": "[3]", "value": "14.5 µM (active)"},
      {"measurement": "outcome", "setting": "[8]", "value": "inactive"},
      {"measurement": "AC50", "setting": "[1]", "value": "10.4 µM (active)"},
      {"measurement": "AC50", "setting": "[2]", "value": "15 µM (active)"}
    ]},
    {"smiles": "CCc1cccc(CC)c1N(COC)C(=O)CCl", "values": [
      {"measurement": "AC50", "setting": "[2]", "value": "4.96 µM (active)"}
    ]},
    {"smiles": "C[Si](Cn1cncn1)(c1ccc(F)cc1)c1ccc(F)cc1", "values": [
      {"measurement": "AC50", "setting": "[1]", "value": "25 µM (active)"},
      {"measurement": "AC50", "setting": "[7]", "value": "6.38 µM (active)"},
      {"measurement": "AC50", "setting": "[2]", "value": "9.11 µM (active)"}
    ]},
    {"smiles": "CCC(=O)Nc1ccc(Cl)c(Cl)c1", "values": [
      {"measurement": "outcome", "setting": "[6]", "value": "inactive"}
    ]},
    {"smiles": "C#CCC1=C(C)C(OC(=O)C2C(C=C(C)C)C2(C)C)CC1=O", "note": "(stereo not drawn)", "values": [
      {"measurement": "outcome", "setting": "[1]", "value": "inactive"},
      {"measurement": "AC50", "setting": "[7]", "value": "10.9 µM (active)"}
    ]},
    {"smiles": "CCCCOC(=O)c1ccccc1C(=O)O", "values": [
      {"measurement": "outcome", "setting": "[9]", "value": "inactive"}
    ]},
    {"smiles": "CCOP(=S)(Oc1cnc(C(C)(C)C)nc1)OC(C)C", "note": "(stereo not drawn)", "values": [
      {"measurement": "AC50", "setting": "[7]", "value": "11.5 µM (active)"}
    ]},
    {"smiles": "CCOP(=S)(OCC)OC(Cl)C(Cl)(Cl)Cl", "note": "(stereo not drawn)", "values": [
      {"measurement": "outcome", "setting": "[9]", "value": "inactive"}
    ]},
    {"smiles": "CCCCOC(=O)[C@@H](C)Oc1ccc(Oc2ccc(C#N)cc2F)cc1", "values": [
      {"measurement": "outcome", "setting": "[5]", "value": "inactive"},
      {"measurement": "outcome", "setting": "[7]", "value": "inactive"}
    ]},
    {"smiles": "FC(F)C(F)(F)OCC(Cn1cncn1)c1ccc(Cl)cc1Cl", "note": "(stereo not drawn)", "values": [
      {"measurement": "outcome", "setting": "[3]", "value": "inactive"},
      {"measurement": "AC50", "setting": "[2]", "value": "9.52 µM (active)"}
    ]},
    {"smiles": "S=C1NCCN1", "values": [
      {"measurement": "outcome", "setting": "[2]", "value": "inactive"}
    ]}
  ]
}
